# The campaign covered roughly 69,000 compounds. About 8,600 (12%) showed an effect of 50% or more. The entries come from a sample that favours strong results as a whole.
# Tested on: Plasmodium berghei
# Experiment: Screen against P. berghei liver stage (PbLuc), transformed with Luciferase, at 10uM
# Type: functional, HepG2
# Settings: tested at 10 uM
row,Structure (SMILES),INHIBITION
1,CC=C(C)C(=O)NS(=O)(=O)c1ccc(C(F)(F)F)cc1,13.2%
2,O=C(c1ccsc1)N1CCOC2(CCN(Cc3cccnc3)CC2)C1,-9.67%
3,CCN(C(=O)CS(=O)(=O)c1cc(OC)c(OC)cc1C)C1CC1,33.7%
4,N[C@@H](Cc1ccccc1)c1nnc(S(=O)(=O)Cc2cccc(Cl)c2)o1,-3.73%
5,Cc1noc(C)c1CC(=O)NCC1(O)CCCN(c2ccccn2)C1 (configuration not stated),14.6%
6,c1ccc(CCCN2CC(n3cccn3)C2)cc1,-5.81%
7,CC(C)NC(=O)[C@@H]1C[C@@H]2CCN(Cc3ccoc3)C[C@H]2O1,53.9%
8,CCc1nc(NS(=O)(=O)c2ccc(F)cc2Cl)no1,56.1%
9,CCC(C(=O)NC1CCCCC1)n1cccc(OC)c1=O (configuration not stated),-1.83%
10,CCn1nc(C)c2nc(C)nc(NCCCn3cccn3)c21,39.1%
11,CC(C)(C)c1cn2c(n1)C(CNCc1cnn3ccccc13)CCC2 (configuration not stated),51.1%
12,O=C1COC2(CCN(c3cccc(F)c3)CC2)CN1Cc1ccccn1,42.3%
13,COc1cccc(CC(=O)N2CCCC(c3nncn3C)C2)c1 (configuration not stated),-26.6%
14,O=C(N1CCCC1)N1CCOCC2(CCN(Cc3cccs3)C2)C1 (configuration not stated),66.8%
15,COc1nn(C)cc1C(=O)NCC1(O)CCOCC1,15.7%
16,CC(=O)c1ccc(N2CCCC(CO)(Cc3ccccc3C)C2)nc1 (configuration not stated),75.6%
17,c1ccc(Cn2cc3c(n2)C(CNCC2CCOCC2)OCC3)nc1 (configuration not stated),-7.7%
18,COc1ccccc1CN(C)c1nc2c(cnn2C)c(=O)[nH]1,27.9%
19,Cc1cnc(C(=O)N2CCC3(CC2)C(=O)NCCN3CC(C)C)cn1,26.5%
20,N#Cc1ccccc1OCCN1CCCC1Cn1cncn1 (configuration not stated),48.1%
21,Cc1cccnc1NCCNc1cc(C(C)C)nc2ccnn12,43.9%
22,COc1ccc(CN2CCc3nc(C4CCCCN4C)ncc3C2)cc1 (configuration not stated),42.6%

row,Structure (SMILES),INHIBITION
1,O=C(O)CSc1nc(-c2ccc3c(c2)CCC3)n[nH]1,11.4%
2,c1cnc2[nH]c(C3CCCC3)c(CN3CCCCC3)c2c1,-2.11%
3,CC(=O)N1CCN(c2cncc(C3CCNCC3)n2)CC1,16.5%
4,Cc1cnn(CCNCc2nc(CNC(=O)c3ccccc3)no2)c1,7.08%
5,O=C(NCc1nc(C2CC2)no1)N1CCOC(c2ccccc2)C1 (configuration not stated),33.2%
6,CN1CCN(c2ncc3c(=O)n(Cc4ccco4)ccc3n2)CC1,41.3%
7,O=C([C@@H]1CCO[C@@H]2CCN(CC3CCOCC3)C[C@H]21)N1CCCC1,30.3%
8,c1cc2c(cc1-n1nc(C3CC3)nc1-c1csnn1)OCCO2,27.2%
9,CCCOCC1CCN(C(=O)c2cnc(-c3csc(C)n3)nc2O)C1 (configuration not stated),-33.9%
10,COc1ncccc1NC(=O)N(Cc1ccc(C(N)=O)cc1)C1CC1,-35.7%
11,CCN(C)C(=O)c1ccnn1-c1ccc2ccccn12,51.2%
12,Cc1nccn1-c1cc(CNC(=O)NCC2CCCO2)ccn1 (configuration not stated),-2.33%
13,Cc1ncoc1C(=O)N1CCOC(CC2CCCCC2)C1 (configuration not stated),24.7%
14,CCc1noc(C(C)N2CCN(CC)CC2)n1 (configuration not stated),-54.6%
15,CS(=O)(=O)c1cc(S(N)(=O)=O)ccc1NCC1CCCO1 (configuration not stated),30%
16,CCOc1ccc(N2CCCN=C2NC(=O)c2cccc(Cl)c2)cc1,23.5%
17,Cn1ccc(C(=O)N2CCCC(Cc3cccc4cccnc34)C2)n1 (configuration not stated),-0.371%
18,Cc1nc(N2CCOCC2)nc2c1CCN(C(=O)C1(C#N)CC1)CC2,30.3%
19,CC(C)c1nn2c(-c3cnn(C)c3)nnc2s1,-14.2%
20,c1ccc(Cc2noc(-c3ccc(NCC4COCCO4)nc3)n2)cc1 (configuration not stated),12.02%
21,O=C(Nc1ccc(-n2ccc(C(=O)O)n2)cc1)c1ccccc1,39.5%
22,CC(=O)N1CCC(n2nccc2-c2cnc(N3CCCC3)nc2)CC1,33.7%

row,Structure (SMILES),INHIBITION
1,CCN(CC)C(=O)CSc1nc2nc(C)ccc2o1,-4.76%
2,Cc1nc(C)n(CC2CCCN(c3ccc(C#N)cn3)C2)n1 (configuration not stated),-10.6%
3,CN(Cc1cc2n(n1)CCN(C(=O)c1cccnc1)C2)Cc1nccs1,-10.6%
4,CC(C)n1ncc2c1NC(=O)CC21C(=O)Nc2c(Cl)cc(Cl)cc21 (configuration not stated),-35.5%
5,CCCS(=O)(=O)NCC(C)c1ccc(F)c(F)c1 (configuration not stated),10%
6,Cc1noc(C)c1-c1ccc(C2CCCN2C(=O)c2cccnc2)nc1 (configuration not stated),-5.71%
7,CC(C)Cc1noc(CN2CCN(C(=O)c3ccccc3F)CC2)n1,-19.4%
8,Cc1ncsc1C(=O)NCCn1nc(C2CCNC2)c2cccnc21 (configuration not stated),38.7%
9,Cn1cnc2ccc(NC(=O)CC3CCN(S(C)(=O)=O)CC3)cc21,-9.2%
10,Cc1ccc(CN2CC[C@H]3[C@H](CC(Cn4cccn4)N3C)C2)s1 (some centres not stated),25.3%
11,CS(=O)(=O)NC[C@]12COC[C@H]1CN(CC1CCC1)C2,66.6%
12,CSCCCN1C[C@H](NC(=O)c2cnn(C)c2)[C@@H](C2CC2)C1,12.6%
13,O=C([C@H]1CCCO1)N1CCCC2(COCCN(c3ccccc3)C2)C1 (some centres not stated),66.3%
14,Cn1c(=O)n(C)c2nc(Br)c(CC(=O)c3ccccc3)n2c1=O,37.3%
15,Cc1cc(C)c(C(=O)N(C)CCN(C)C(=O)OC(C)(C)C)[nH]1,11.4%
16,CC(C)C(CNC(=O)Nc1cn[nH]c1)N1CCOCC1 (configuration not stated),7.67%
17,CS(=O)(=O)c1ccc(NC(=O)N2C[C@H](O)[C@@H](N3CCOCC3)C2)cc1,67.5%
18,CC1CN(C)CCN1C(=O)c1cccn1Cc1ccncc1 (configuration not stated),8.08%
19,Cc1nnc(C(C)Nc2cccc(COCC(F)(F)C(F)F)c2)o1 (configuration not stated),57.4%
20,Cc1cnc(C(=O)N2CCC3(CC2)CN(c2ccccn2)CCO3)cn1,56.7%
21,CNC(=O)CN1CCC(c2nn(C)c(=O)n2-c2ccccc2)CC1,53.7%
22,Cc1occc1C(=O)N1CCCC2(CCN(c3ccsc3)C2=O)C1 (configuration not stated),56.7%

row,Structure (SMILES),INHIBITION
1,CO[C@@H]1CCN(Cc2cccs2)[C@@H]2CN(Cc3ccncc3)C[C@@H]21,46.4%
2,CCCOc1c(Cl)cc(C(=O)N2CCOC23CCN(C)CC3)cc1Cl,55.4%
3,Cc1nccc(NCc2cncc3c2CCN(CCN(C)C)C3)n1,29.4%
4,Cc1ccc(C(=O)N2C[C@H]3CC[C@@H](C2)N(Cc2ccccc2)C3)cn1,-13%
5,COCCN(C)C[C@H]1C[C@H](CO)CN(C(=O)c2ccn(C)c(=O)c2)C1,11.7%
6,c1coc(CN2CCCn3c(CN4CCOCC4)nnc3C2)c1,-4.26%
7,Cc1ccc(C(=O)N(C)CCNS(C)(=O)=O)cc1Br,23.9%
8,CCOCC1CN(C(=O)Cc2ccccn2)Cc2cnn(C)c21 (configuration not stated),-45.8%
9,CN(CCCO)C(=O)c1ccc2c(c1)nc(N1CC[C@H](O)C1)n2C,-17.7%
10,Cc1nc(CN2CCCC(CCc3ccc(F)c(F)c3)C2)c[nH]1 (configuration not stated),55.7%
11,COCc1cncc2c1CCN(C(=O)c1cccc(C#N)c1)C2,14.9%
12,CS(=O)(=O)N1CCC2(CC1)CN(CC1CC1)CC21CCNC1=O (configuration not stated),3.81%
13,CCNc1ncc(C(=O)N2Cc3nc(C)[nH]c(=O)c3C2)cn1,6.94%
14,COc1ccc(CNC(=O)Nc2ccc(N3CCCC3)nc2)cc1O,26.4%
15,CN(Cc1nnc(C2CC2)o1)Cc1ccccc1N1CCOCC1,20.19%
16,Cc1cc(CN(C)C(=O)c2ccc(Cl)cc2N2CCCC2=O)no1,-9.37%
17,O=C(NCCCNc1ccc(C(F)(F)F)cn1)c1ccc2c(c1)OCO2,60.5%
18,O=C(CC1CC1)N1CCN(Cc2cccnc2)c2ncccc2C1,0.618%
19,Cc1csc(NC(=O)c2cnc(C3CCCN(C)C3)cn2)n1 (configuration not stated),71.3%
20,CCn1ccnc1CN(C)C(C(=O)O)c1ccc(C(C)(C)C#N)cc1 (configuration not stated),42.8%
21,COC(=O)CC1CCCCN1CC(=O)NCCc1ccc(F)cc1 (configuration not stated),38.5%
22,CC(C)NC1CCc2c(ccc(=O)n2CC2CC2)C1 (configuration not stated),47.4%

row,Structure (SMILES),INHIBITION
1,CC(CNC(=O)c1c[nH]nn1)Oc1ccc(Cl)cc1 (configuration not stated),51.6%
2,CCc1nc(C2CCCN2C(=O)c2ccc(N3CCCC3)nn2)no1 (configuration not stated),23.5%
3,COc1ncccc1NC(=O)N(CC(C)C)C1CC1,-2.19%
4,COc1ccccc1CCN1CCCC(CN(C)Cc2ccc(C)o2)C1 (configuration not stated),22%
5,CCS(=O)(=O)NC(CCSC)C(=O)Nc1ccc(F)cc1 (configuration not stated),38%
6,COc1ccc(C2CNCCN2C(=O)c2nccc3ccccc23)cc1 (configuration not stated),32.3%
7,COc1cccc(CN2CC(O)CN(C(=O)C3CC3)CC2=O)c1OC (configuration not stated),-1.23%
8,Cc1cccc(CN2CC[C@H]3[C@H]2CCN3Cc2cnn(C)c2)n1,51.6%
9,CN(C)c1ccc(C(=O)N2CCC(c3cc4cnccc4[nH]3)CC2)cc1,51.75%
10,CC(C)N1CCC(C(=O)N(C)C(C)c2ccon2)CC1 (configuration not stated),1.94%
11,CCn1c(CC2CCN(C(=O)C3CNCCO3)CC2)nn(C)c1=O (configuration not stated),47.4%
12,CN(Cc1ccco1)C(=O)CN1CCOC(Cn2cncn2)C1 (configuration not stated),-0.219%
13,c1cnc(Nc2cc(CCC3CCCNC3)ccn2)cn1 (configuration not stated),-26.2%
14,COc1ccccc1N1CCC(CNCc2ccc(C#N)cc2)C1 (configuration not stated),40.9%
15,CCc1cc(CN(C)C(=O)C2CC(=O)N(c3cccc(O)c3)C2)on1 (configuration not stated),66.6%
16,Cc1cc(-n2nnc(C(=O)O)c2-c2ccncc2)ccc1F,49.9%
17,Cc1c(C(=O)NC(C)C)nnn1-c1cccc(C(F)(F)F)c1,15.2%
18,CN(C)C(=O)NCc1cc2n(n1)CCN(CC1[C@H]3CNC[C@@H]13)C2 (some centres not stated),43.5%
19,CN1CCCN(C(=O)c2nc3sccn3c2-c2ncc[nH]2)CC1,-16%

# — ChEMBL document CHEMBL4513216, “Probing the Open Global Health Chemical Diversity Library for Multistage-Active Starting Points for Next-Generation Antimalarials” (ACS Infect Dis, 2020)
